We go through 4 compounds from ChEMBL document CHEMBL1961873, “Compounds: GSK PKIS; Assays: Nanosyn kinase panel” (2012).

Each structure is given as a SMILES string.

Experiment [1] has as its target 5'-AMP-activated protein kinase catalytic subunit alpha-2 (Homo sapiens) (UniProt P54646). The note with it: at 1 µM.
Experiment [2] concerns the target T1, NUAK family SNF1-like kinase 1 (Homo sapiens) (UniProt O60285).
T1 sequence (whole entry): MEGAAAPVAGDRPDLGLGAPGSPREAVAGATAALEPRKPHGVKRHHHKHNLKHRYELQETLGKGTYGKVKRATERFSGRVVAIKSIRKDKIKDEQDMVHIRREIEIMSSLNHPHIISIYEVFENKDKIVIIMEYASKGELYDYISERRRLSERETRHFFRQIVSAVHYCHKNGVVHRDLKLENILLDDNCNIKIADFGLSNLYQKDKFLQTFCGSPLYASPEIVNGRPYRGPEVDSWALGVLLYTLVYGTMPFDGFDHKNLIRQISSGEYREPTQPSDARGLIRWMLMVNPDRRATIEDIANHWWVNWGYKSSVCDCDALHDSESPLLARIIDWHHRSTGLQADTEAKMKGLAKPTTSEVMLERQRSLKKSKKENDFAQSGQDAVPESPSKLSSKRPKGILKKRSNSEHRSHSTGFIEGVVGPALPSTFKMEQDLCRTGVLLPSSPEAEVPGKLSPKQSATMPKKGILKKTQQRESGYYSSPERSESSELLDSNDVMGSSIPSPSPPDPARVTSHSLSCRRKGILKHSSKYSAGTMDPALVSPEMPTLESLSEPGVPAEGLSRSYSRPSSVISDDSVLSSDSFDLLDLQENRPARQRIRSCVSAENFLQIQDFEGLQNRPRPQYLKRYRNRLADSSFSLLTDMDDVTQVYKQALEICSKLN
The note with it: at 0.1 µM.

For experiment [3], the target named is T1, NUAK family SNF1-like kinase 1 (Homo sapiens). The settings on record: at 1 µM.
Experiment [4] addresses T2, Serine/threonine-protein kinase BRSK1 (Homo sapiens) (UniProt Q8TDC3).
T2 sequence (whole entry): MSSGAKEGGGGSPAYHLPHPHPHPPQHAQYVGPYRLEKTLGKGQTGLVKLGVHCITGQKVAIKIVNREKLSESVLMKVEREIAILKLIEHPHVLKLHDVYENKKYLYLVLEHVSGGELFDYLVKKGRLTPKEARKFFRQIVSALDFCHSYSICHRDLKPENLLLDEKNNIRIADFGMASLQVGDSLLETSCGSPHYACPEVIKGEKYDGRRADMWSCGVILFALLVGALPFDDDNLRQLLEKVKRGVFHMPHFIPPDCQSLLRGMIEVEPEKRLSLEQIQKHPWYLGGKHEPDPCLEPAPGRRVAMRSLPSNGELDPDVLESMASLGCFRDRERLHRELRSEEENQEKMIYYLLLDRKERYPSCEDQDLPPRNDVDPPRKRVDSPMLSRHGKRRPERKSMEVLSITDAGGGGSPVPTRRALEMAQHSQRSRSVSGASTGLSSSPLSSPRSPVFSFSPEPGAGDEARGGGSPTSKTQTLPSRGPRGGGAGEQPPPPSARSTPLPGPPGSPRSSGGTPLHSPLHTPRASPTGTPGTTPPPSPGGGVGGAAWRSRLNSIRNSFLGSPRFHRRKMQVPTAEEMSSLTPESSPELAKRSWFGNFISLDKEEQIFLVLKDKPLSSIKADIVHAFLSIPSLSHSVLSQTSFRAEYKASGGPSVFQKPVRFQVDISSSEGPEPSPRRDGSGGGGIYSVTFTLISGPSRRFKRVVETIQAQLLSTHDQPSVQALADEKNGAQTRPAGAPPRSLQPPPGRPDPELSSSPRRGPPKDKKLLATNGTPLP
The settings on record: at 0.1 µM.

The target of experiment [5] is T2, Serine/threonine-protein kinase BRSK1 (Homo sapiens). The settings on record: at 1 µM.
The target of experiment [6] is T3, Serine/threonine-protein kinase BRSK2 (Homo sapiens) (UniProt Q8IWQ3).
T3 sequence (whole entry): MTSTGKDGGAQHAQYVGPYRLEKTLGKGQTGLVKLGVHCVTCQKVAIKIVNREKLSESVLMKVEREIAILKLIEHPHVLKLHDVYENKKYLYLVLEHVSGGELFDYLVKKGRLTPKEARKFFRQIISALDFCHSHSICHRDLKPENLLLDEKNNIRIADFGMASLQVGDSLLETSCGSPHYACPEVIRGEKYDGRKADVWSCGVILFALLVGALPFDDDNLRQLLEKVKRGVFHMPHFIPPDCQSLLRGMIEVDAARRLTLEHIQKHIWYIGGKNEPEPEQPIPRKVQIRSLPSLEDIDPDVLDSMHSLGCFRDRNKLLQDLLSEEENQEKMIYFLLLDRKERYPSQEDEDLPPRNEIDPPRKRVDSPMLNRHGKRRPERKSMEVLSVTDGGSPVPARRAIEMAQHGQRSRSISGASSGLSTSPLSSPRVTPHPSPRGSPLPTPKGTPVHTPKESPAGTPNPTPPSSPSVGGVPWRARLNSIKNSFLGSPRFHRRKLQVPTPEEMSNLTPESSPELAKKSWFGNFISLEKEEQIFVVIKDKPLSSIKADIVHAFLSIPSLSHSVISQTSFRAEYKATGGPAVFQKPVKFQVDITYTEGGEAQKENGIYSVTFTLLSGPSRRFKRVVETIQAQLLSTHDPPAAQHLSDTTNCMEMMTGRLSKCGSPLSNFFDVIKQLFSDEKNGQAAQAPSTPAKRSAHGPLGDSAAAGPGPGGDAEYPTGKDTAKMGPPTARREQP
The settings on record: at 0.1 µM.

Experiment [7] deals with T3, Serine/threonine-protein kinase BRSK2 (Homo sapiens). The note with it: at 1 µM.
In experiment [8] the target is Calcium/calmodulin-dependent protein kinase type 1D (Homo sapiens) (UniProt Q8IU85). The settings on record: at 0.1 µM.
For experiment [9] the target is unchanged. The note with it: at 1 µM.
In experiment [10] the target is Calcium/calmodulin-dependent protein kinase type II subunit alpha (Homo sapiens) (UniProt Q9UQM7). The settings on record: at 0.1 µM.
The target is the same in experiment [11]. The note with it: at 1 µM.
For experiment [12], the target named is Calcium/calmodulin-dependent protein kinase type II subunit delta (Homo sapiens) (UniProt Q13557). The settings on record: at 0.1 µM.
For experiment [13] the target is unchanged. The settings on record: at 1 µM.
Experiment [14] addresses T4, Calcium/calmodulin-dependent protein kinase type IV (Homo sapiens) (UniProt Q16566).
T4 sequence (whole entry): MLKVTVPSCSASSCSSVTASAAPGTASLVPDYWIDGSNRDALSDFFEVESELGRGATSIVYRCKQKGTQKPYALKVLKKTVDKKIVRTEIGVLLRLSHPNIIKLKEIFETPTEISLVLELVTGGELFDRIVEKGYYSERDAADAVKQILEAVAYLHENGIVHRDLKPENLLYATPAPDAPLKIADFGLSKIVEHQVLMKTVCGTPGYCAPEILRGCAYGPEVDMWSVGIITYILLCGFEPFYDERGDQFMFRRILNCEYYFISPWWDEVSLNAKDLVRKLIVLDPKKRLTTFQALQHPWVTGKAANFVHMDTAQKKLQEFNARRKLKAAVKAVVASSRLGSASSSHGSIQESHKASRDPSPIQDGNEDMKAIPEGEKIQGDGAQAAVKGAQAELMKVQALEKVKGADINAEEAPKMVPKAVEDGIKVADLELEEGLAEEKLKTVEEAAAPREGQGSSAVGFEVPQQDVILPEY
The settings on record: at 0.1 µM.

The target in experiment [15] is T4, Calcium/calmodulin-dependent protein kinase type IV (Homo sapiens). The settings on record: at 1 µM.
The target in experiment [16] is T5, Serine/threonine-protein kinase Chk1 (Homo sapiens) (UniProt O14757).
T5 sequence (whole entry): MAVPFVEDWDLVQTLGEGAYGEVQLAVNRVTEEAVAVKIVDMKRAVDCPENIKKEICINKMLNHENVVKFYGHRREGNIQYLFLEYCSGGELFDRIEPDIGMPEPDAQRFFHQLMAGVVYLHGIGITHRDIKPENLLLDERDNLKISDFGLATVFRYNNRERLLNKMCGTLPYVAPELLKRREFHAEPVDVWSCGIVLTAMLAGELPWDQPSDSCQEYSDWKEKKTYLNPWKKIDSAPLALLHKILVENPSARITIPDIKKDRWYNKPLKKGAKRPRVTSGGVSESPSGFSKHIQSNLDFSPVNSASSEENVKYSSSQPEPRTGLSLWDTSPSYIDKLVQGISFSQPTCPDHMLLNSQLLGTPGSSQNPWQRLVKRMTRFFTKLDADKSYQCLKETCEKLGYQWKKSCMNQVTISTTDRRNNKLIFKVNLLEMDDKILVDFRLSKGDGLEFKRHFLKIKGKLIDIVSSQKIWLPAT
The settings on record: at 0.1 µM.

In experiment [17] the target is T5, Serine/threonine-protein kinase Chk1 (Homo sapiens). The note with it: at 1 µM.
In experiment [18] the target is Serine/threonine-protein kinase Chk2 (Homo sapiens) (UniProt O96017). The note with it: at 0.1 µM.
For experiment [19] the target is unchanged. The settings on record: at 1 µM.
The target in experiment [20] is Death-associated protein kinase 1 (Homo sapiens) (UniProt P53355). The settings on record: at 0.1 µM.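 Further: reported figure is the mean inhibition of DAPK1.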
Sequence of Death-associated protein kinase 1 (Homo sapiens) (P53355 whole entry, looked up): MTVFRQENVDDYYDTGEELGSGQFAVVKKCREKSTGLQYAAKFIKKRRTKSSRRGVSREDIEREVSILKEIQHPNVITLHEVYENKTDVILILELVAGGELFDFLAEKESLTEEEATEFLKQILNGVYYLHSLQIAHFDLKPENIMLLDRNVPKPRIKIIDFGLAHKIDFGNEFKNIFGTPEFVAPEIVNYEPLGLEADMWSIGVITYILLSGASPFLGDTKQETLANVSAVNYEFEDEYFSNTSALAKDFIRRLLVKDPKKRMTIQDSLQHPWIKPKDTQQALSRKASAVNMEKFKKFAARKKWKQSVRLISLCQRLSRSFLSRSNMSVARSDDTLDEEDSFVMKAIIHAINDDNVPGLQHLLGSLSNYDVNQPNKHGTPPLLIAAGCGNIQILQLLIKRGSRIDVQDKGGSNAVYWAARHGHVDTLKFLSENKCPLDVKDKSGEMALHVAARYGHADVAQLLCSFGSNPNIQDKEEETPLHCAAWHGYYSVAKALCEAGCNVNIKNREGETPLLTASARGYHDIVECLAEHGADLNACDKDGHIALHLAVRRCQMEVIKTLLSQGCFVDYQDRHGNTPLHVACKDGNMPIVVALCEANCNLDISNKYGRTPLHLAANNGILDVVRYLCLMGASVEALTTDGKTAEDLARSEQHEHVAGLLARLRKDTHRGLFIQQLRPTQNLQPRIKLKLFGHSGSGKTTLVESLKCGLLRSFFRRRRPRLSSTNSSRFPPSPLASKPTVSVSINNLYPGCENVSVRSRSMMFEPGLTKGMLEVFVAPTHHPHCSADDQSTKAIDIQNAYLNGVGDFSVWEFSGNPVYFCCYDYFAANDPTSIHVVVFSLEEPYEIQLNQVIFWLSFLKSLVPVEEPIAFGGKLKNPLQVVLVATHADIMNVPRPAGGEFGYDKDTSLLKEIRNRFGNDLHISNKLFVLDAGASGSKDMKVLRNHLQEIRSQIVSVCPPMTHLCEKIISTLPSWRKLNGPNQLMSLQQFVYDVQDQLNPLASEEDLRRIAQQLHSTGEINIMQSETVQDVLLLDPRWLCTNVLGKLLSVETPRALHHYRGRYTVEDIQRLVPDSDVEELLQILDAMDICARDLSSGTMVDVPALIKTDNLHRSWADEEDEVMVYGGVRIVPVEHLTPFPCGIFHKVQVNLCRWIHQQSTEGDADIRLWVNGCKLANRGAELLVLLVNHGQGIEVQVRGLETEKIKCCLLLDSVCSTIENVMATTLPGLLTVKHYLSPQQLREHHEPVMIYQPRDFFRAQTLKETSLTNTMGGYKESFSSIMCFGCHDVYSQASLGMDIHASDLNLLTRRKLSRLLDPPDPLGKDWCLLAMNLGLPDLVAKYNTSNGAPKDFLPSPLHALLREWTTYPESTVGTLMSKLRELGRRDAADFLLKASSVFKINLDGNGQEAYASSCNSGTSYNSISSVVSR

Sequence of Calcium/calmodulin-dependent protein kinase type 1D (Homo sapiens) (Q8IU85 whole entry, looked up): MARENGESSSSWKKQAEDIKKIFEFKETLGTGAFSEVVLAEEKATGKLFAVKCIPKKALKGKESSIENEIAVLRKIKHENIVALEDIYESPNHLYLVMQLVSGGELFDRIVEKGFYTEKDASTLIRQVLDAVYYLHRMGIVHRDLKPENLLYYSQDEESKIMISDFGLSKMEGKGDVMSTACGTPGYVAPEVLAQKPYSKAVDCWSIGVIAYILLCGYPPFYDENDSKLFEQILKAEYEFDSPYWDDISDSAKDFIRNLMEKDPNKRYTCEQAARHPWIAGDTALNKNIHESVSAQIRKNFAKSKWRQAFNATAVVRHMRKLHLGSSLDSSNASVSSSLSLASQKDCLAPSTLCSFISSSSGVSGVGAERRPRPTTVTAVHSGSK
Sequence of Calcium/calmodulin-dependent protein kinase type II subunit alpha (Homo sapiens) (Q9UQM7 whole entry): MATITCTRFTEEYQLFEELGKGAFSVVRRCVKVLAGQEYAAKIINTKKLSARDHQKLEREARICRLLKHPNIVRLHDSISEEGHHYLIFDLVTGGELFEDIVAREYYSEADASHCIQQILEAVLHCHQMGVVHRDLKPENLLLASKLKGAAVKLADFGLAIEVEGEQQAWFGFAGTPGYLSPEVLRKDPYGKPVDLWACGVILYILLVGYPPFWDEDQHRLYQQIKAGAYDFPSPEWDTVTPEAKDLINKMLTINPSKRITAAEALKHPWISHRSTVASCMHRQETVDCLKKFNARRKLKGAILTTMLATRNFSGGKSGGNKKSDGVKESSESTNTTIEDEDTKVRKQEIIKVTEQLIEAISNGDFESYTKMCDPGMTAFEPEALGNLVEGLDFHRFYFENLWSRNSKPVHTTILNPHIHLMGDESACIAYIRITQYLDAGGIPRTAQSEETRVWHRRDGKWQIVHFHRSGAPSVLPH
Sequence of Serine/threonine-protein kinase Chk2 (Homo sapiens) (O96017 whole entry): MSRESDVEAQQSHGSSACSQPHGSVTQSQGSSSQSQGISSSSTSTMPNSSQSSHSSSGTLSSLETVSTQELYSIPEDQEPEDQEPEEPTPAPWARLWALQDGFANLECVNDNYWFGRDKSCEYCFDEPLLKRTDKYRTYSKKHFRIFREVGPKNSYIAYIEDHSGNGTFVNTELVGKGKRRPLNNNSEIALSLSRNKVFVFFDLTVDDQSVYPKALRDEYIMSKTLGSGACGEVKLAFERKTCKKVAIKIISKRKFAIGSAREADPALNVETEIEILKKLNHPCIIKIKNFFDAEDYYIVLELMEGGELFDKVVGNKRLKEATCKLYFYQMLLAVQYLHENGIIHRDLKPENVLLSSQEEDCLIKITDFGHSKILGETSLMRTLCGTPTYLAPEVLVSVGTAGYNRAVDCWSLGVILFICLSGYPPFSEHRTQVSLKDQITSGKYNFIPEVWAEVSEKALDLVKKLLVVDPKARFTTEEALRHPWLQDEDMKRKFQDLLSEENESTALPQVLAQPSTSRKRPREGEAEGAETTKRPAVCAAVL
Sequence of Calcium/calmodulin-dependent protein kinase type II subunit delta (Homo sapiens) (Q13557 whole entry): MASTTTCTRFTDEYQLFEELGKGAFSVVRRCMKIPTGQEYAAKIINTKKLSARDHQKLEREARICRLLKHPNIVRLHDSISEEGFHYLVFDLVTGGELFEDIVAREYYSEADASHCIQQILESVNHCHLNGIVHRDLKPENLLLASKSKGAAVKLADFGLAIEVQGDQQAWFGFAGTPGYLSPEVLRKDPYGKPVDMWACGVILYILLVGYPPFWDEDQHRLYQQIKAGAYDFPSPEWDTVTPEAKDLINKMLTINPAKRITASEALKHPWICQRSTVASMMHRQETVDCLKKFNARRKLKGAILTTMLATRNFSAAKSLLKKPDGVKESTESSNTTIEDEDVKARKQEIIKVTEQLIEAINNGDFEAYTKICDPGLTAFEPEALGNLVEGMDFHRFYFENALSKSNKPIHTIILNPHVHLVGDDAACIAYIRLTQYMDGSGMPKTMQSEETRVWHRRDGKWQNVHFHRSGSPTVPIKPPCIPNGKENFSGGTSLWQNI
Sequence of 5'-AMP-activated protein kinase catalytic subunit alpha-2 (Homo sapiens) (P54646 whole entry, looked up): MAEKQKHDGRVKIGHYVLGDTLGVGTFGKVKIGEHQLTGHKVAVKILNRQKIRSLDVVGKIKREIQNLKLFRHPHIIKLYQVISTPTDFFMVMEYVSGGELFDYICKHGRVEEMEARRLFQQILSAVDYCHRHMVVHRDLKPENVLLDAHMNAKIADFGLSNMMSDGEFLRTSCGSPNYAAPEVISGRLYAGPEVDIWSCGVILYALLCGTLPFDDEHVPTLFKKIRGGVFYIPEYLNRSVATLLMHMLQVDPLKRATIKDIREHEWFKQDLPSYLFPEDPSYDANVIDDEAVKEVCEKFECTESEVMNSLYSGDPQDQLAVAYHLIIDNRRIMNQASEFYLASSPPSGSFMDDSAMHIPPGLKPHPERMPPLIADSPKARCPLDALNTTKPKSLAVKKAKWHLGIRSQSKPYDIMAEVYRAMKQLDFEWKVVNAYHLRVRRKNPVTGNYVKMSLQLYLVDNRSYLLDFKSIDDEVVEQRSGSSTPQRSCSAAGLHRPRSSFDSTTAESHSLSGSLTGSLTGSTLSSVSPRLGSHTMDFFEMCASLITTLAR

Regarding `CCS(=O)(=O)c1ccc(OC)c(Nc2ncc(-c3cccc(-c4ccccc4F)c3)o2)c1`, the inhibition (usually the change of the read-out against control, counted positive when it falls) was 1.37% in [1]; 1.73% in experiment [2]; 2.9% in [3]; -0.47% in experiment [4]; 0.8% in experiment [5]; 0% in [6]. Besides, the inhibition is -0.51% in [7]; 0.44% in [8]; 0.18% in [9]; -1.21% in experiment [10]; 3.98% in experiment [11]; 1.21% in experiment [12]. In addition, the inhibition in experiment [13] is 11.6%; in experiment [14], 1.15%; in experiment [15], 1.5%; in experiment [16] it was 1.03%; in [17], 2.03%; in experiment [18], -0.11%. The results for the inhibition in [19] and in experiment [20] were -0.35% and -0.16%, respectively.

Consider `CNC(=O)c1cncc(/C=C/c2c(C)cccc2C)c1`, for which the inhibition was determined as 0.33% in experiment [1]; 2.16% in experiment [2]; 2.93% in experiment [3]; 1.29% in experiment [4]; 5.17% in experiment [5]; 0.83% in [6]. The inhibition in experiment [7] was found to be 5.16%; in [8], 1.13%; in experiment [9], 0.73%; in experiment [10], 2.12%; in experiment [11], 3.13%; in experiment [12] it was 1.04%. Also, the inhibition in experiment [13] is 1.43%; in [14], 2.28%; in experiment [15], 0.99%; in [16] it was -0.79%; in [17], 0.19%; in experiment [18], -0.74%. Further, the figures for the inhibition in [19] and in [20] were -0.03% and 0.17%, respectively.

Consider `CN(c1ccc(NC(=O)Nc2c(Cl)cccc2Cl)cc1)c1ccnc(Nc2cccc(CS(C)(=O)=O)c2)n1`, for which the inhibition came to 3.21% in experiment [1]; 9.51% in experiment [2]; 30.2% in experiment [3]; 0.84% in [4]; 9.78% in [5]; 2.74% in experiment [6]. Moreover, the inhibition in [7] was 8.66%; in experiment [8], 1.34%; in experiment [9], -0.13%; in experiment [10] it was 2.56%; in [11], 2.73%; in experiment [12], 1.22%. The inhibition was -0.38% in experiment [13]; -1.59% in experiment [14]; -4.21% in [15]; 1.99% in experiment [16]; 4.63% in experiment [17]; 10.1% in experiment [18]. For the same compound, the inhibition in [19] is 16.8%; in experiment [20], 4.55%.

As to `CCc1ccc(Oc2nccc(-c3c(-c4ccc(F)cc4)ncn3C3CCNCC3)n2)cc1`, the inhibition in [1] is 7.27%; in [2], -0.89%; in experiment [3], 3.95%; in experiment [4], 1.81%; in experiment [5], -0.56%; in experiment [6] it was 1.84%. The inhibition is 3.86% in experiment [7]; 1.54% in experiment [8]; 3.63% in [9]; 4.59% in experiment [10]; 5.86% in [11]; 4.44% in [12]. The inhibition in experiment [13] stood at 7.05%; in experiment [14], 2.89%; in [15], 5.14%; in [16], 4.54%; in experiment [17], 6.62%; in [18], 3.02%. Also, the inhibition in experiment [19] turned out to be 5.66%; in experiment [20] it was 4.58%.
